In all, about 5,500 compounds went through this assay and about 2,000 (36%) were called active. Roughly 18% stayed inconclusive and do not appear here. No stated cut-off is given here; in the data, active means normalized growth mostly below about 0.91 (no sharp cut-off); inconclusive means no clear call, values can overlap the other calls; inactive means mostly above about 0.92. The list shows a part of the results.
Test: chemical genetic growth profiling, strain panel (AID 1159580);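 further: tested at 20 µM; growth read once vehicle control cultures reached saturation at 30 °C; 1 = growth at the plate median or of vehicle wells; lower values mean less growth of the strain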
Settings: growth OD

Measured: normalized growth

COc1ccc2c(c1)OC[C@@H](Cc1ccc(OC)c(OC)c1)[C@H]2O
active: S. cerevisiae deletion strains, locus YKR001C, strain vps1, hits give low values 0.84 | S. cerevisiae deletion strains, locus YLR039C, strain RIC1, hits give low values 0.675 | S. cerevisiae deletion strains, locus YLR262C, strain YPT6 (second series), hits give low values 0.755
inactive: S. cerevisiae deletion strains, locus YJR066W, strain TOR1, hits give low values 0.913 | S. cerevisiae deletion strains, locus YKL009W, strain mrt4, hits give low values 0.954 | S. cerevisiae deletion strains, locus YKL068W, hits give low values 0.973 | S. cerevisiae deletion strains, locus YKL085W, strain MDH1 (second series), hits give low values 0.976 | S. cerevisiae deletion strains, locus YKL085W, strain MDH1, hits give low values 0.976 | S. cerevisiae deletion strains, locus YKL160W, strain elf1, hits give low values 1.01 | S. cerevisiae deletion strains, locus YKL190W, strain CNB1, hits give low values 0.997 | S. cerevisiae deletion strains, locus YKR026C, strain gcn3, hits give low values 1 | S. cerevisiae deletion strains, locus YKR091W, strain srl3, hits give low values 1 | S. cerevisiae deletion strains, locus YLL001W, strain dnm1, hits give low values 0.979 | S. cerevisiae deletion strains, locus YLL026W, hits give low values 0.996 | S. cerevisiae deletion strains, locus YLL041C, strain sdh2, hits give low values 1 | S. cerevisiae deletion strains, locus YLR027C, strain aat2, hits give low values 1.01 | S. cerevisiae deletion strains, locus YLR058C, strain SHM2, hits give low values 1 | S. cerevisiae deletion strains, locus YLR102C, strain apc9, hits give low values 0.981 | S. cerevisiae deletion strains, locus YLR113W, strain HOG1, hits give low values 0.871 | S. cerevisiae deletion strains, locus YLR221C, strain rsa3, hits give low values 1.01 | S. cerevisiae deletion strains, locus YLR258W, strain gsy2, hits give low values 0.994 | S. cerevisiae deletion strains, locus YLR262C, strain YPT6, hits give low values 0.641 | S. cerevisiae deletion strains, locus YLR268W, strain sec22, hits give low values 0.997 | S. cerevisiae deletion strains, locus YLR320W, strain mms22, hits give low values 1.01 | S. cerevisiae deletion strains, locus YLR330W, strain CHS5, hits give low values 0.984 | S. cerevisiae deletion strains, locus YLR342W, strain FKS1 (second series), hits give low values 1.02 | S. cerevisiae deletion strains, locus YLR342W, strain FKS1, hits give low values 1 | S. cerevisiae deletion strains, locus YLR357W, strain rsc2, hits give low values 1.01 | S. cerevisiae deletion strains, locus YLR370C, strain arc18, hits give low values 1 | S. cerevisiae deletion strains, locus YLR371W, strain rom2, hits give low values 0.96 | S. cerevisiae deletion strains, locus YLR384C, strain iki3, hits give low values 1.01 | S. cerevisiae deletion strains, locus YLR418C, strain cdc73, hits give low values 1.04 | S. cerevisiae deletion strains, locus YML016C, strain PPZ1, hits give low values 1 | S. cerevisiae deletion strains, locus YML032C, strain rad52, hits give low values 0.975 | S. cerevisiae deletion strains, locus YML120C, strain ndi1, hits give low values 1 | S. cerevisiae deletion strains, locus YML124C, strain tub3, hits give low values 0.976 | S. cerevisiae deletion strains, locus YMR058W, strain fet3, hits give low values 1.02 | S. cerevisiae deletion strains, locus YMR078C, strain ctf18, hits give low values 0.977 | S. cerevisiae deletion strains, locus YMR125W, strain sto1, hits give low values 1.01 | S. cerevisiae deletion strains, locus YMR129W, hits give low values 1.01 | S. cerevisiae deletion strains, locus YMR205C, strain PFK2, hits give low values 0.966 | S. cerevisiae deletion strains, locus YMR223W, strain ubp8, hits give low values 0.976 | S. cerevisiae deletion strains, locus YMR231W, strain pep5, hits give low values 0.981 | S. cerevisiae deletion strains, locus YMR307W, strain GAS1, hits give low values 1.11 | S. cerevisiae deletion strains, locus YNL067W, strain RPL9B, hits give low values 1.02 | S. cerevisiae deletion strains, locus YNL071W, strain lat1, hits give low values 1 | S. cerevisiae deletion strains, locus YNL153C, strain GIM3, hits give low values 1.03 | S. cerevisiae deletion strains, locus YNL183C, strain NPR1, hits give low values 0.867 | S. cerevisiae deletion strains, locus YNL209W, strain ssb2, hits give low values 1.02 | S. cerevisiae deletion strains, locus YNL233W, strain BNI4, hits give low values 1.02 | S. cerevisiae deletion strains, locus YNL248C, strain rpa49, hits give low values 1.01 | S. cerevisiae deletion strains, locus YNL250W, strain rad50, hits give low values 0.962 | S. cerevisiae deletion strains, locus YNL271C, strain bni1, hits give low values 0.977 | S. cerevisiae deletion strains, locus YNL298W, strain CLA4, hits give low values 0.991 | S. cerevisiae deletion strains, locus YNL307C, strain MCK1, hits give low values 0.971 | S. cerevisiae deletion strains, locus YNL322C, strain KRE1 (second series), hits give low values 0.973 | S. cerevisiae deletion strains, locus YNR049C, strain mso1, hits give low values 1.01 | S. cerevisiae deletion strains, locus YNR052C, strain pop2, hits give low values 0.978 | S. cerevisiae deletion strains, locus YOL012C, strain htz1 1.24 | S. cerevisiae deletion strains, locus YOL147C, strain pex11, hits give low values 0.983 | S. cerevisiae deletion strains, locus YOR001W, strain rrp6, hits give low values 1.03 | S. cerevisiae deletion strains, locus YOR061W, strain CKA2, hits give low values 0.999 | S. cerevisiae deletion strains, locus YOR069W, strain VPS5, hits give low values 0.995 | S. cerevisiae deletion strains, locus YOR070C, strain gyp1, hits give low values 1 | S. cerevisiae deletion strains, locus YOR080W, strain dia2, hits give low values 1.01 | S. cerevisiae deletion strains, locus YOR083W, strain WHI5, hits give low values 0.997 | S. cerevisiae deletion strains, locus YOR106W, strain vam3, hits give low values 0.99 | S. cerevisiae deletion strains, locus YOR136W, strain idh2, hits give low values 0.986 | S. cerevisiae deletion strains, locus YOR144C, strain elg1, hits give low values 0.995 | S. cerevisiae deletion strains, locus YOR184W, strain ser1, hits give low values 0.964 | S. cerevisiae deletion strains, locus YOR231W, strain MKK1, hits give low values 0.93 | S. cerevisiae deletion strains, locus YOR265W, strain rbl2, hits give low values 1.01 | S. cerevisiae deletion strains, locus YOR270C, strain vph1, hits give low values 1.01 | S. cerevisiae deletion strains, locus YOR290C, strain snf2, hits give low values 0.987 | S. cerevisiae deletion strains, locus YOR316C, strain cot1, hits give low values 0.969 | S. cerevisiae deletion strains, locus YPL051W, strain arl3, hits give low values 0.997 | S. cerevisiae deletion strains, locus YPL078C, strain atp4, hits give low values 1.02 | S. cerevisiae deletion strains, locus YPL106C, strain sse1, hits give low values 1.03 | S. cerevisiae deletion strains, locus YPL240C, strain hsp82, hits give low values 1.01 | S. cerevisiae deletion strains, locus YPL241C, strain CIN2, hits give low values 1 | S. cerevisiae deletion strains, locus YPL256C, strain CLN2, hits give low values 0.907 | S. cerevisiae deletion strains, locus YPR119W, strain clb2, hits give low values 0.974 | S. cerevisiae deletion strains, locus YPR141C, strain kar3, hits give low values 0.979 | S. cerevisiae deletion strains, locus YPR163C, strain tif3, hits give low values 0.974 | S. cerevisiae deletion strains, locus YPR167C, strain met16, hits give low values 0.959 | S. cerevisiae deletion strains, strain wtn01, hits give low values 0.97 | S. cerevisiae strains, strain wild type, hits give low values 0.995
